SMN2 splice up – qHTS Assay for Enhancers of SMN2 Splice Variant Expression; 2.8% of 210,000 active; Potency, µM (titrated, usually from 46.1 µM), inactives show top-dose activity change, positive = activation, actives largely listed as activators; AID 1458, 2008; HEK293 SMN2-luciferase splicing reporter, luminescence, 30-36 h; also: % of control where 0% means no effect; nearly all actives have a fitted effect of over 55% in size
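HEK293 cells carry an SMN2 minigene-luciferase reporter in which exon 7 inclusion puts luciferase in frame. Cells were seeded at 2000 cells/well, attached for 10-12 hours, then exposed to compounds for 30-36 hours at 37C before ONE-Glo luminescence.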
NPC1 promoter act – qHTS Assay for NPC1 Promoter Activators; 2.4% of 320,000 active; Potency, µM (series often up to 9.22 µM), for inactives: at the highest dose activation, usual class: activators; Huh7 NPC1 promoter luciferase reporter, 24 h; also: % of control where 0% means no effect; nearly all actives have a fitted effect of over 60% in size
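Stable NPC1-promoter luciferase Huh7 line; cpd (DMSO) 24 h, 37 °C, 5% CO2; Amplite luciferase reagent 10 min RT; luminescence readout. qHTS format.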
ELG1 DNA repair – qHTS screen for small molecules that inhibit ELG1-dependent DNA repair in human embryonic kidney (HEK293T) cells expressing luciferase-tagged ELG1 | 2.3% of 330,000 active | AID 504467, 2011 | HEK293T ELG1-luciferase reporter, luminescence, 16 h; DNA damage induced by 5-fluorouridine | Potency, µM (series often up to 46.1 µM), without a hit: at the highest dose activity change, negative = inhibition, hits mostly inhibitors; also: % is scaled to controls: 0 for no effect and ±100 for the full control effect; nearly all actives have a fitted effect of over 55% in size
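Step one: seed 2,000 cells per well. Step two: pin-transfer compound or DMSO alongside 5-fluorouridine. Step three: incubate 16 hr, 37 °C, 5% CO2. Step four: add ONE-Glo, wait 30 min, read luminescence.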
ELG1 genotox – qHTS screen for small molecules that induce genotoxicity in human embryonic kidney (HEK293T) cells expressing luciferase-tagged ELG1; AID 504466, 2011; 1.3% of 330,000 active; HEK293T ELG1-luciferase reporter, luminescence, 16 h; Potency, µM (top dose mostly 46 µM), inactives show at the top dose activity change, positive = activation, actives largely listed as activators; also: % of control where 0% means no effect; nearly all actives have a fitted effect of over 60% in size
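Genotoxicity was scored as increased ELG1-luciferase reporter signal, measured by ONE-Glo luminescence (30 min, room temperature). Compound or vehicle exposure of the HEK293T reporter cells lasted 16 hr at 37°C.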
Rab9 promoter act – qHTS Assay for Rab9 Promoter Activators; Huh7 Rab9 promoter-luciferase reporter, luminescence, 24 h; Potency, µM (doses to about 9.22 µM), inactives show top-dose activation, negative = inhibition, hits mostly activators; 2.8% of 320,000 active; also: % of control where 0% means no effect; nearly all actives have a fitted effect of over 60% in size
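Huh7 cells stably carrying a Rab9 promoter-luciferase reporter, 1500 cells per well in OP-MEM I with 10% FBS, treated with compound 24 hours at 37C. Luciferase activity read by luminescence after 10 minutes with Amplite reagent.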
FLuc counter – qHTS profiling assay for firefly luciferase inhibitor/activator using purifed enzyme and Km concentrations of substrates (counterscreen for miR-21 project); 6.9% of 360,000 active; purified FLuc, Km substrates, luminescence inhibition; AID 588342, 2011; Potency, µM (doses to about 57.5 µM), without a hit: at the highest dose activity change, negative = inhibition, most hits filed as inhibitors;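 also: plate controls were vehicle for no effect and reference inhibitor for full effect; nearly all actives have a fitted effect of over 55% in size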
Target sequence (P08659 whole entry, looked up): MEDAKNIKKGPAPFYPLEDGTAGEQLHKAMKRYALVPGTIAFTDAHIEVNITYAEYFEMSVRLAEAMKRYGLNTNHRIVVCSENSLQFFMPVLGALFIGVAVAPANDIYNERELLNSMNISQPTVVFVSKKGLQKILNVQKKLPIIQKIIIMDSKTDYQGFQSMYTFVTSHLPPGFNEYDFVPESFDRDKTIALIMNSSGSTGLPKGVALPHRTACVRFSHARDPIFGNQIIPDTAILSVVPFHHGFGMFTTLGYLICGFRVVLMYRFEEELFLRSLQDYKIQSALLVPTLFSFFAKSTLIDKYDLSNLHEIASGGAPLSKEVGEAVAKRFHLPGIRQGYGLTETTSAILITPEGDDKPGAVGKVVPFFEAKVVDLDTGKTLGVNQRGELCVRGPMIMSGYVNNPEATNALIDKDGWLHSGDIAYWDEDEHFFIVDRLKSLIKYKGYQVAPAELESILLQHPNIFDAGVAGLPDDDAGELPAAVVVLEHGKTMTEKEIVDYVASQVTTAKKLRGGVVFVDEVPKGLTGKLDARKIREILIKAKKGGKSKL
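Purified P. pyralis luciferase (10nM final) with 10uM D-luciferin and 10uM ATP (Km levels) in 50mM Tris acetate pH 7.5, 10mM Mg acetate, 0.01% Tween-20, 0.05% BSA; qHTS 6-point titration, ~60 µM downward; luminescence read.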
ELG1 FLuc counter – qHTS screen for small molecules that inhibit ELG1-dependent DNA repair: Hit Confirmation in Cell-Based Luciferin Assay; shares compounds with ELG1 DNA repair; cell-free firefly luciferase luminescence counter-screen, ViewLux; Potency, µM (highest dose often 46.1 µM), without a hit: top-dose activity change, negative = inhibition, hits mostly inhibitors; 3% of 350 active; AID 624247, 2012; also: % is scaled to controls: 0 for no effect and ±100 for the full control effect
ELG1-Luc inh – HTS assay for small molecules that inhibit ELG1-dependent DNA repair in human embryonic kidney (HEK293T) cells expressing luciferase-tagged ELG1: Hit Confirmation; shares compounds with ELG1 DNA repair; HEK293T ELG1-luciferase levels, luminescence; cells co-treated with 5-fluorouridine; Potency, µM (top dose mostly 46.1 µM), for inactives: at the highest dose activity change, negative = inhibition, most hits filed as inhibitors; 68% of 670 active; AID 624248, 2012; also: % is scaled to controls: 0 for no effect and ±100 for the full control effect; nearly all actives have a fitted effect of over 55% in size
ELG1-Luc MMS – confirmation of human ELG1 repair inhibitors, MMS stimulated; shares compounds with ELG1 DNA repair; HEK293T luciferase-tagged ELG1 level, MMS stimulated; Potency, µM (doses to about 46.1 µM), inactives show top-dose activity change, negative = inhibition, usual class: inhibitors; 53% of 670 active; AID 624249; also: % is scaled to controls: 0 for no effect and ±100 for the full control effect; nearly all actives have a fitted effect of over 60% in size
ELG1 5FU viab – qHTS screen for small molecules that inhibit ELG1-dependent DNA repair: Hit Confirmation with 5FU Viability | shares compounds with ELG1 DNA repair | 670 tested, under 10 active | Potency, µM (series often up to 46.1 µM), inactives show at the highest dose activity change, negative = viability loss, usual class: cytotoxic | cell viability with 5-FU, ELG1-dependent repair;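 also: ELG1-luc HEK293T cells cotreated with 5-fluorouridine at 10 µM final; viability measured 16 h after compound addition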
ELG1 MMS cell – qHTS screen for small molecules that inhibit ELG1-dependent DNA repair: Hit Confirmation with MMS Viability; Potency, µM (doses to about 46.1 µM), for inactives: top-dose activity change, negative = viability loss, most hits filed as cytotoxic; AID 624251, 2012; 33% of 670 active; shares compounds with ELG1 DNA repair; Cell viability with MMS, ELG1-dependent DNA repair;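 also: ELG1-luc HEK293T cells co-treated with 10 µM MMS; viability read 16 h after compound addition; % is scaled to controls: 0 for no effect and ±100 for the full control effect; nearly all actives have a fitted effect of over 60% in size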
ELG1 unstim viab – qHTS screen for small molecules that inhibit ELG1-dependent DNA repair: Hit Confirmation with Unstimulated Viability Assay; Potency, µM (doses to about 45.9 µM), inactives show at the highest dose activity change, negative = loss of viability, hits mostly cytotoxic; cell viability counter-screen, unstimulated, luminescence; shares compounds with ELG1 DNA repair; 8% of 900 active;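 also: compound exposure lasted 16 hours before reading; % is scaled to controls: 0 for no effect and ±100 for the full control effect; nearly all actives have a fitted effect of over 55% in size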
FLuc enzyme – qHTS screen for small molecules that inhibit ELG1-dependent DNA repair: Hit Confirmation in Biochemical Luciferin Assay | shares compounds with ELG1 DNA repair | purified firefly luciferase, luminescence counter-screen | Potency, µM (top dose mostly 57.5 µM), without a hit: at the highest dose activity, negative = inhibition, hits mostly inhibitors | 10% of 350 active; also: % is scaled to controls: 0 for no effect and ±100 for the full control effect
* hit, by the source's call; ? = inconclusive; / = not tested or not shown; [ ] = another dose, or the depositor's remark. Sampled rows, rich in hits. Any-hit rate of the full collection: about 9.3%. Calls follow the shape of the dose curve; as a rule, active = well fitted curve in the direction sought with a large enough effect; inconclusive = small, poorly fitted or top-dose-only effect, or another doubt; inactive = no such curve, though single readings can be large; an effect the other way counts as inactive or inconclusive. Potency is read from the fitted curve at half-maximal effect.

SMILES	SMN2 splice up	NPC1 promoter act	ELG1 DNA repair	ELG1 genotox	Rab9 promoter act	FLuc counter	ELG1 FLuc counter	ELG1-Luc inh	ELG1-Luc MMS	ELG1 5FU viab	ELG1 MMS cell	ELG1 unstim viab	FLuc enzyme
O=c1[nH]c(=O)n(Cc2ccc(F)cc2)c(O)c1/C=N/Nc1ccccc1	/	-0.3%	1.83µM*	4.6%	0.5%	2.1%	/	6.2%	1.9%	-0.2%	-3.0%	?	/
O=C(C[N+]12CCC(CC1)C(OC(=O)c1ccccc1)C2)c1ccc([N+](=O)[O-])cc1 (stereo not given)	/	-5.8%	?	-4.7%	9.4%	2.3%	/	/	/	/	/	/	/
O=C1c2ccccc2C(=O)c2c1ccc1c(=O)n(-c3ccccc3)[nH]c21	-0.1%	6.7%	?	-4.0%	25.1%	?	/	/	/	/	/	/	/
COc1cc2c(cc1OC)[C@@H]1C(=O)c3ccc4c(c3OC1CO2)CC(C(C)C)O4 (stereo not given in full)	-57.3%	/	/	/	/	/	?	25µM*	0.0445µM*	-21.7%	0.0397µM*	?	-4.3%
COc1ccc2c(c1)/C(=C/c1cnc[nH]1)C(=O)N2	-73.8%	-30.0%[46.1 µM]	?	?	-42.6%[46.1 µM]	?	/	/	/	/	/	/	/
CCOC(=O)c1ccc(NC(=O)c2nc[nH]c2C(=O)NCCNC(=O)c2[nH]cnc2C(=O)Nc2ccc(C(=O)OCC)cc2)cc1	/	/	0.517µM*	-1.9%	/	/	?	0.792µM*	1.41µM*	?	?	-21.2%	?
C[C@]12CCC3C(CCC4=CC(O)CC[C@@]43/C=N/O)C1(O)CCC2C1=CC(=O)OC1 (stereo not given in full)	/	-42.2%	1.46µM*	-19.9%	-39.3%	-0.4%	/	0.996µM*	0.445µM*	?	1.25µM*	0.499µM*	/
CCC(C)(C)n1nnnc1CN1CCC(n2c(C)nc3cc(C(F)(F)F)ccc32)CC1	-20.4%	-0.4%	-9.7%	-1.3%	-2.8%	1.4%	/	/	/	/	/	/	/
